mHTT CaM bind – disrupts binding of mutant huntingtin to calmodulin | inhibition, % at 15 µM | P42858 | AlphaScreen His-mHTT/GST-CaM binding, luminescence | actives 3.6% (n = 190,000) | AID 1671202;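 note: 0% = both proteins with DMSO and 100% = one protein alone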
Pf apPOL block – Pf-apPOL DNA polymerase inhibition | actives 0.25% (n = 210,000) | Recombinant Pf-apPOL, molecular beacon fluorescence, 1.5 h | inhibition, % at 10 µM
* = called active by the depositor; i = inactive; . = no result shown; + = active, no number; ! = a repeat was not active. This is one part of a sample in which hits are shown more often than they occur. Cut-off read from the data, not from the text of the source: active = inhibition above about 50%; inactive = the rest.

SMILES | mHTT CaM bind | Pf apPOL block
Cc1ccccc1CC(=O)Nc1cccc(-n2cnnn2)c1C | -4 | -1
Cc1[nH]nc(-c2ccc(O)c(O)c2O)c1-c1ccccc1 | 91* | 0
CCCn1cnnc1C1CCN(C(=O)CCc2ccccc2)CC1 | 0 | 0
Fc1ccc(N2CCN(c3ncc4c(n3)CCN(Cc3ccccc3)C4)CC2)cc1 | 14 | -4
CSc1ccc(CNC(=O)CSc2cc(N3CCCCC3)ncn2)cc1 | -4 | -3
Cc1ccc(C(=O)N2CCc3nc4cc(-c5ccccc5)[nH]n4c(=O)c3C2)cc1F | 1 | 0
Cc1ccc(S(=O)(=O)N2CCC(=O)N([C@H](COCc3ccc(C(F)(F)F)cc3)C(C)C)CC2)cc1 | 30 | -3
CN(C)c1ccc(/C=C/C=C2/SC(=N)NC2=O)cc1 | 62* | 2
COCCC(=O)N1CCCC2(C1)Nc1ccccc1NC2=NC1CCCC1 (stereo unspecified) | 7 | -4
Cc1cccc(N2CCN(C(=O)c3ccc4c(=O)n5c(nc4c3)SCC5)CC2)c1C | 2 | -8
OCCCn1c(-c2ccccc2)csc1=Nc1cccc(Cl)c1 | 92* | -5
COc1cc2c(cc1OC)C(C(=O)Nc1cc(C)ccn1)C1c3ccccc3CCN1C2=O (stereo unspecified) | 69* | -1
COc1ccc(OC)c(S(=O)(=O)Nc2ccc3c(c2)CCC(=O)N3C)c1 | 1 | 3
Cc1cc(S(=O)(=O)N2CC=C(c3cn(C)c4ncccc34)CC2)ccc1F | 0 | -7
O=C1CN(C(=O)c2ccccc2C(F)(F)F)C(c2ccccc2)c2cc(Cl)ccc2N1 (stereo unspecified) | 38 | -3
CC(=O)Nc1cc(C(=O)N2CCN(c3cccc(C)c3C)CC2)c2ccc(C)nc2c1 | 95* | -34
Cc1ccc(C=Nc2ccc(S(=O)(=O)Nc3ccccn3)cc2)cc1 | -3 | -11
Cc1ccccc1C(=O)N1CCCC(c2nc(CNC(=O)C3CC3)cs2)C1 (stereo unspecified) | 5 | -1
CC(=O)N1CCC2(CC1)N=C(c1ccccc1O)CC(c1ccccc1O)N2 (stereo unspecified) | 47 | -1
O=C(c1c[nH]c2ccccc12)N1CCC2(CC1)NC(=O)N(Cc1cccc(Cl)c1)C2=O | 100* | -1
COC(=O)CCc1cc2c(C)cc(=O)oc2cc1OC | -1 | 1
Cc1cccc(COC[C@H](CC(C)C)N2CCN(C(=O)c3ccc(C(F)(F)F)cc3)CCC2=O)c1 | 90* | -2
CCC(C)c1ccc(OCCCCN2CCN(C)CC2)cc1 (stereo unspecified) | 54* | -1
Fc1ccc(CN2CCc3nc(N4CCN(c5ccccn5)CC4)ncc3C2)c(F)c1 | 19 | 0
Clc1ccc(Nc2nc(-c3cccnc3)cs2)cc1 | 0 | -3
SMILES | mHTT CaM bind | Pf apPOL block
CC(=O)c1ccc(-c2ccc([C@H]3[C@@H]4C=CCC[C@@]4(C)C(=O)N3Cc3ccccc3)c(F)c2)cc1 | 14 | -6
COc1ccc(C)cc1-n1cnc2cc(C(=O)NCC(OC)OC)ccc21 | 5 | -2
Cn1c2c(c3ccccc31)CN(C(=O)c1cccs1)CC2 | 100* | 13
CC1(CC(=O)Nc2ccccc2)NN=C(c2ccccc2)S1 (stereo unspecified) | 73* | -2
COc1c(O)cc2c(c1O)C1OC(CO)C(O)C(O)C1OC2=O (stereo unspecified) | . | -10
CS(=O)(=O)Nc1cccc(NC(=O)Cn2nc(-n3cccn3)ccc2=O)c1 | -4 | -9
CC(CCc1ccccc1)NC(=O)c1csc(-c2ccncc2)n1 (stereo unspecified) | 79* | -1
Cc1ccc(CNC(=O)c2ccc(Cl)cc2Cl)cc1 | -7 | 65*
COCCn1cc2c3c(cccc31)CN(C(=O)COc1cccc(C)c1)CC2 | 35 | -4
COc1cccc(CNc2ccccc2)c1 | 4 | -2
COc1ccc2oc(=N)c(C(=O)Nc3ccccc3C)cc2c1 | 3 | -4
COc1ccc(C2/C=C\CN(C(=O)Nc3ccc(C(F)(F)F)cc3)CC(=O)N2Cc2ccc(F)cc2)cc1 (stereo unspecified) | 59* | -5
CCOCC(=O)N1CCCC(c2ccnc(Nc3ccc(C)cc3)n2)C1 (stereo unspecified) | 38 | -3
O=C(NCc1ccccc1F)c1cc2n(n1)C(C(F)(F)F)CC(c1ccco1)N2 (stereo unspecified) | -3 | -3
CCOc1ccc(NC(=O)COc2ccccc2)c([N+](=O)[O-])c1 | 23 | -4
O=S(=O)(O)c1cccc2cccnc12 | 0 | -1
CC1CCN(Cc2cc(Cn3ccnc3)c3cccnc3c2O)CC1 | 100* | 5
CCc1cc(-c2[nH]ncc2-c2cnn(-c3ccccc3)c2)c(O)cc1O | 94* | -3
Cc1ccc(C(=O)NC(C)C(=O)N2CCCc3ccccc32)c(C)c1 (stereo unspecified) | -4 | 4
COc1ccc(Cl)cc1NC(=O)N1CCN(c2ccc(-c3ccco3)nn2)CC1 | 64* | 15
Cc1ccc2c(c1)/C(=C/c1ccc(Cl)cc1)C(=O)N2 | 36 | -2
COc1ccc(NC(=O)c2cccc(N3CCNC(c4ccccc4)C3)n2)c(OC)c1 (stereo unspecified) | 70* | -8
Cc1cccc(-c2nccc(C3CCCN(C(=O)Cc4cccc(F)c4)C3)n2)c1 (stereo unspecified) | 46 | -4
COCCCNC(=O)C1CCN(c2cc(C)c3cc(NC(C)=O)ccc3n2)CC1 | -1 | 3
COc1ccccc1CNc1ccc2cn[nH]c2c1 | 44 | -1
SMILES | mHTT CaM bind | Pf apPOL block
CCC(=O)N1CCCC(c2ccnc(-c3ccc(F)cc3)n2)C1 (stereo unspecified) | 76* | -18
CCC[C@H]1[C@@H](OC(=O)N2CCOCC2)CC[C@@]23CCCN2C(=O)CCC[C@@H]13 | -12 | -4
O=C(NC1CC1)c1ccc(OCC2CCCN(C(=O)Cc3ccc(Cl)cc3)C2)cc1 (stereo unspecified) | 26 | -2
CN(C)c1ccc(/C=C2/S/C(=N\O)NC2=O)cc1 | i | 0
Cc1ccc(S(=O)(=O)N2CCCC(C)(C(=O)NCc3ccccc3C)C2)cc1C (stereo unspecified) | 77* | -4
CC(=O)c1cccc(NS(=O)(=O)c2ccc3[nH]c4c(c3c2)CCCCC4)c1 | 99* | -4
CC(=O)NC(c1cccc(Cl)c1)c1cc(Cl)c2cccnc2c1O (stereo unspecified) | 100* | -3
COC(=O)[C@H](C(C)C)N(CCc1cn(Cc2ccc(C)cc2)nn1)S(=O)(=O)c1ccccc1Br | -1 | -7
Cn1ncc(N2CCCC(C(=O)NCCCc3ccccc3)C2)cc1=O (stereo unspecified) | -4 | -6
O=C(Nc1ncccc1O)c1c(O)c2cccc3c2n(c1=O)CC3 | 52* | -5
CCN1CCN(C(=O)c2ccc([N+](=O)[O-])c(C)c2)CC1 | -2 | -6
Cc1cc(S(=O)(=O)N2CCN(S(=O)(=O)c3ccc(Cl)c(C)c3)C(C)C2)ccc1Cl (stereo unspecified) | -3 | -3
O=C1OCCN1C(=O)[C@H]1[C@H](c2ccc(F)cc2)C(c2ccccc2)=NN1c1ccccc1 | -33 | 1
CCOc1cc(/C=C2\C(=O)NN(c3cccc(Br)c3)C2=O)cc(Cl)c1OCC | 98* | -4
COC(=O)c1ccc(NC(=O)N2CCCC2c2ccc(F)cc2)cc1 (stereo unspecified) | 1 | -5
O=S(=O)(c1ccc2[nH]c3c(c2c1)CCCC3)N1CCCc2ccccc21 | 77* | 2

Compound activity: PubChem BioAssay, University of Kansas High Throughput Screening Laboratory
